Bioassay records (PubChem BioAssay)
Only a selection was taken, and hits are over-represented in it overall.
Dicer processing: blocks human Dicer maturation of pre-miR-21; cat-ELCCA pre-miR-21 Dicer processing, chemiluminescence; stronger effect = higher value; z-score at 25 µM; 47,000 tested, 6% active; Q9UPY3; in the data active means z-score above about 3, passing the limit was not always enough;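 further: plate controls were vehicle for no effect and no enzyme for full effect; higher signal means more uncleaved substrate so more Dicer inhibition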
Numbers without * were called inactive.

SMILES	Dicer processing
CCCCn1c(-c2ccc(N)cc2)nc2ccccc21	0.23
COc1ccc(C(=O)CSc2nnc(-c3ccccc3)n2C)cc1	-1.3
CC(C)N(Cc1ccccc1)C(=O)Nc1cccc(C(F)(F)F)c1	-0.52
Cc1cc(OC(=O)c2ccc([N+](=O)[O-])cc2)c(Cl)c(C)c1Cl	-0.7
CC1(C)Cc2nc3sc(C(=O)O)c(N)c3cc2CO1	1.4
CC1CCc2c(sc3nc(=S)[nH]c(NCc4ccccc4)c23)C1 (stereo not given)	-0.28
COc1ccc(-c2nc3n(n2)C(c2ccc(Cl)cc2)C2=C(CCCC2=O)N3)cc1 (stereo not given)	0.44
COCCN1CNc2c(c(=O)n(C)c(=O)n2C)C1	3.5*
O=C1C2C3c4ccccc4C(CO)(c4ccccc43)C2C(=O)N1c1ccccc1Cl (stereo not given)	0.88
Cc1ncc([N+](=O)[O-])n1CCC(C)C	0.31
O=C(Oc1ccccc1/C=N/N=C1\SCC(=O)N1c1cccc(F)c1)C1CC1	5.3
Nc1ncnc2nc(N3CCCC3)ncc12	0.16
O=C1C=C(c2ccccc2)OC(c2ccc([N+](=O)[O-])cc2)O1 (stereo not given)	-0.29
O=C1N/C(=N/N=C\c2[nH]ncc2Br)SC1c1ccccc1 (stereo not given)	3.4*
O=C1C=C(Nc2ccccc2)CC(c2ccc(Cl)cc2)C1 (stereo not given)	0.3
COc1ccc(C2=NN3C(C2)c2cc(Br)ccc2OC3c2cccnc2)cc1 (stereo not given)	4.2*
OCCSc1nc2ccccc2n1CCOc1ccccc1	3.9*
CC(C)c1ccc2nc(-c3ccc(N)cc3)[nH]c2c1	19*
Cc1c(C)c(C)c(S(=O)(=O)Nc2ccc(Cl)cc2Cl)c(C)c1C	-0.12
C/C(=N\OC(=O)c1ccc(C(C)(C)C)cc1)c1ccc(F)c(F)c1	-0.02
CN(C)/C=N/C(=S)NC1CC2C=CC1C2 (stereo not given)	0.98
O=c1oc(-c2ccccc2Cl)nc2ccc(I)cc12	2.7
COCCOC(=O)C1=C(C)NC2=C(C(=O)CCC2)C1c1ccc(C)s1 (stereo not given)	1
Cn1c(=O)c2c(nc(N/N=C/c3cccc(O)c3)n2Cc2ccccc2Br)n(C)c1=O	3.4*
CS/C(=N/S(=O)(=O)c1ccc(-n2nc(C(F)(F)F)cc2-c2cccs2)cc1)N/N=C/c1ccccc1	-0.44
SMILES	Dicer processing
COC(=O)CSc1ncccc1C(=O)OC	-1.8
Cc1ccc(C(=O)n2nc(C)c(Sc3ncccn3)c2C)cc1	-0.27
CCOC(=O)c1cnc2ccc(Cl)cc2c1Nc1ccc(N(C)C)cc1	3.8*
CC1c2ccsc2CCN1S(=O)(=O)c1cc(C(F)(F)F)cc(C(F)(F)F)c1 (stereo not given)	0.66
N#C/C(=C\Nc1cccc(Cl)c1F)S(=O)(=O)c1ccc(Cl)cc1	-0.08
CCCCNC(=O)Oc1ccc2sc(=O)oc2c1	-1
Cc1cc(N)n2c(nc3ccccc32)c1C#N	-1.5
CC1CC(C)(C)N(C(=O)NC2CCCCC2)c2ccccc21 (stereo not given)	2.5
O=C1CC(N2CCN(c3ccccc3)CC2)C=C1Nc1ccccc1 (stereo not given)	4*
CC(Sc1nc2c(N)ncnc2n1Cc1ccccc1)C(=O)O (stereo not given)	-0.84
CCOc1ncnc2c1sc1nc(N3CCOCC3)c3c(c12)CCCC3	1.4
COc1cccc2c(=O)c3ccccc3oc12	-0.98
COC(=O)c1ccc(C2Oc3ccc(Br)cc3C3CC(c4ccco4)=NN32)cc1 (stereo not given)	2.4
CCOCCOC(=O)C1=C(C)NC2=C(C(=O)CCC2)C1c1cccc(F)c1 (stereo not given)	-0.59
CCOC(=O)c1nn(-c2ccc(Cl)cc2)c2nc3ccccc3n12	-0.37
Cc1csc(Nc2cccc3ccccc23)n1	3.3*
Cc1ccn2cc(-c3cccc(S(=O)(=O)N4CCOCC4)c3)nc2c1	-0.79
CC1(C)C2CCC1(C)C(C#N)(Nc1ccccc1)C2 (stereo not given)	0.75
O=C1CC(CSc2nnnn2-c2ccccc2)=NN1c1nc2ccccc2[nH]1	-2.3
CCOC(=O)C1(C)C=C(Nc2ccc(OC)cc2)C(=O)N1c1ccc(OC)cc1 (stereo not given)	0.34
CCOC(=O)CC(=O)NC(=O)OCC	-1.3
COc1ccc(C2C(C(=O)c3cccs3)=C(O)C(=O)N2CCCN2CCOCC2)cc1OC (stereo not given)	-1.1
CCC1CCCCN1S(=O)(=O)c1ccc(NC2=NS(=O)(=O)c3ccccc32)cc1 (stereo not given)	-1.2
CNC(C)CN1c2ccccc2Sc2ccccc21 (stereo not given)	2.6
CC12c3ccccc3C(c3ccccc31)C1C(=O)N(c3ccccc3)C(=O)C12 (stereo not given)	0.7
SMILES	Dicer processing
COC(=O)C1=C(C)N=c2s/c(=C/c3ccc(Cl)cc3)c(=O)n2C1c1ccc(OC)cc1 (stereo not given)	4.6*
Fc1ccc(OCc2nn3c(Cc4ccccc4)nnc3s2)cc1	-0.8
CSc1nc(C=Nc2ccc(Cl)cc2)c(O)n1Cc1ccccc1Cl	4.7*
COc1ccc(C2CC(C(F)(F)F)n3nc(C(N)=O)cc3N2)cc1OC (stereo not given)	-0.89
C/C(Nc1ccccc1F)=C1/CCOC1=O	0.1
CCCCc1c(COC)[nH]c(=S)[nH]c1=O	0.89
O=[N+]([O-])c1ccc(NCc2cccs2)nc1	-0.71
Cc1ccc(S(=O)(=O)NC2=NCN(Cc3cccnc3)CN2)cc1	4.5*
Cc1ccc(C(=O)CSc2nc3ccccc3c(=O)[nH]2)cc1C	-0.87
